Wnt act = Wnt/beta-catenin pathway activation; actives 1.2% (n = 300,000); Wnt/beta-catenin reporter cell assay, activator, plate reader; AID 743398; activation, % at 9.35 µM; in the data active = activation above about 30%, passing the limit was not always enough; inconclusive = no clear call, values can overlap the other calls
INS-1E GSIS act = primary screen for activators of insulin secretion dependent on glucose, INS-1E cells, GLuc reporter luminescence; INS-1E GLuc reporter insulin secretion, 2-3 h; activation, % at 16.6 µM; actives 0.61% (n = 370,000);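 active = lowest replicate activation of at least 40%, so every replicate reaches that level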
NSD2 inh = NSD2 (human) methyltransferase inhibition | actives 0.54% (n = 310,000) | AID 743445 | inhibition, % at 12.5 µM | NSD2 peptide methylation, AlphaScreen, 120 min
DYRK1A inh = Dyrk1A (rat) kinase inhibition. Q63470. ADP-Glo luminescence, NFATc1 peptide. inhibition, % at 12.5 µM. actives 0.43% (n = 310,000). AID 504441
MITF TRPM1 HTS = increases MITF-driven TRPM1 promoter luciferase signal; SK-MEL-5 TRPM1-promoter luciferase, 24 h; % of positive control, neutral wells = 0; activation, % at 12.5 µM; actives 0.75% (n = 300,000); AID 588334;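 active = mean activation of at least 80% with every replicate also reaching 80%; inconclusive = mean reaches 80% but some replicate falls short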
miR122 inh = blocks miR-122 activity in Huh7 sensor cells; Huh7 miR-122 Renilla luciferase sensor, 48 h; neutral wells = 0, positive control = 100; activation (reporter increase), % at 12.5 µM; actives 0.3% (n = 340,000); AID 602342;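 active = mean replicate activation score at least 90 and every replicate individually at or above 90; inconclusive = only one of the two criteria met; inactive = neither criterion met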;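 note: higher luciferase means less miR-122 activity so hits act as miR-122 inhibitors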
Of the large screens only hits and unclear results are named; the others gave an inactive call. Most compounds without a hit are left out; they make up all but 2.4% or so of the library. Cut-off read from the data, not from the text of the source, unless noted: active = inhibition above about 50%; inactive = the rest.

CC1=CC(=C2C(=O)c3ccccc3C2=O)C=C(C)N1Cc1ccco1	Wnt act 50.8 (no result: miR122 inh)
Cc1cc(Br)cn2c(Cc3cccc(F)c3)c(-c3ccco3)nc12	INS-1E GSIS act 66 (no result: NSD2 inh, DYRK1A inh, MITF TRPM1 HTS, miR122 inh)
COc1ccc(S(=O)(=O)Nc2cc3c4c(c2)CCC(=O)N4CCC3)cc1	none
O=C(NCc1ccccn1)Nc1cccc(NC(=O)NCc2ccccn2)c1	none (no result: INS-1E GSIS act, DYRK1A inh)
CN(C)CC(=O)Nc1ccc2c(c1)[C@@H]1C[C@H](CC(=O)NCC3CC3)O[C@H](CO)[C@@H]1O2	none (no result: Wnt act, NSD2 inh, DYRK1A inh, MITF TRPM1 HTS)
O=C(COc1ccc2c(c1)OCO2)Nc1ccccc1C(F)(F)F	none (no result: miR122 inh)
COc1cc(/C=C2\CCC(C3CCCC3)C2=O)ccc1OC(C)C (stereo not drawn)	none
CC(=O)Nc1nc(CC(C)C)cc(-c2ccco2)c1C#N	INS-1E GSIS act 48 (no result: Wnt act)
CCc1cc2c(=O)n(C(C)C(=O)OC3CCCCC3)cnc2s1 (stereo not drawn)	MITF TRPM1 HTS 100 (no result: NSD2 inh)
CCCOc1ccc(/C=N/NC(=O)C(=O)Nc2ccccn2)cc1	INS-1E GSIS act 52 (no result: DYRK1A inh)
C/C=C/c1ccc2c(c1)O[C@H](CN(C)C(=O)Cc1cccnc1)[C@H](C)CN([C@@H](C)CO)S2(=O)=O	none (no result: Wnt act, NSD2 inh, DYRK1A inh, MITF TRPM1 HTS)
COc1ccc(NC(=O)CSc2nnc3ccc(-c4cccnc4)nn23)c(OC)c1	INS-1E GSIS act 70
CO[C@H]1CN(C)C(=O)c2cc(NC(=O)NC3CCCCC3)ccc2OC[C@@H](C)N(CCc2ccccc2)C[C@H]1C	none (no result: Wnt act, NSD2 inh, DYRK1A inh, MITF TRPM1 HTS, miR122 inh)
O=C(Nc1ccccc1F)N[C@@H]1CC[C@H](CCNC(=O)C2CCCCC2)O[C@H]1CO	none (no result: Wnt act, NSD2 inh, DYRK1A inh, MITF TRPM1 HTS)
COc1ccc2c3c(n(C)c2c1)[C@@H](CO)N(CC1CC1)CC31CN(C(C)=O)C1	none (no result: Wnt act, NSD2 inh, DYRK1A inh, MITF TRPM1 HTS, miR122 inh)
O=c1cc(-c2ccccc2Cl)oc2cc(O)cc(O)c12	none (no result: NSD2 inh, miR122 inh)
CC(C)CC1C(C#N)=C(N)Oc2n[nH]c(-c3ccccc3)c21 (stereo not drawn)	Wnt act 32.2
Cc1ccc(S(=O)(=O)Nc2ccc3c(c2)CC(=O)N([C@@H](C)CO)C[C@@H](C)[C@@H](CN(C)Cc2ccncc2)O3)cc1	none (no result: Wnt act, NSD2 inh, DYRK1A inh, MITF TRPM1 HTS)
Cc1ccccc1NC(=S)N/N=C/C(C)c1ccccc1 (stereo not drawn)	none
CC1CCN(C(=O)C2CCN(S(=O)(=O)c3cccs3)CC2)CC1	none
O=S(=O)(NCCc1ccncc1)c1ccc(Br)cc1	miR122 inh 192 (no result: INS-1E GSIS act)
Cc1ccc(-c2nc3ccccc3s2)cc1NC(=S)NC(=O)/C=C/c1ccco1	none (no result: Wnt act)
COc1ccc(NC(=O)N(C)C[C@H]2OCCCC[C@H](C)Oc3ccc(NC(=O)NC(C)C)cc3C(=O)N([C@H](C)CO)C[C@@H]2C)cc1	none (no result: Wnt act, NSD2 inh, DYRK1A inh, MITF TRPM1 HTS)
N#Cc1ccccc1NC(=O)COc1ccc2c(c1)OCO2	MITF TRPM1 HTS 120
COc1cc(OC)c(NC(=O)CCCn2c(=O)oc3ccccc32)cc1Cl	none (no result: Wnt act, miR122 inh)
O=C(CSc1ccc(-c2ccc(F)cc2)nn1)NCC1CCCO1 (stereo not drawn)	none (no result: miR122 inh)
CC(=O)Nc1cccc2c1Cc1ccccc1-2	none (no result: Wnt act, INS-1E GSIS act, DYRK1A inh, MITF TRPM1 HTS)
COc1ccccc1N/C(=N/S(=O)(=O)c1ccc(Cl)cc1)c1ccccc1	none (no result: Wnt act)
COc1ccc(CNC(=O)COC(=O)c2cc(C)nc3ccccc23)cc1	INS-1E GSIS act 46
O=C(N/N=C/c1ccc(Cl)cc1Cl)Nc1ccccc1	INS-1E GSIS act 42 (no result: Wnt act)
CCn1nc(NC(=O)c2ccco2)c2cc3ccccc3nc21	INS-1E GSIS act 44 (no result: Wnt act)
C[C@@H]1CN([C@@H](C)CO)C(=O)c2cc(-c3ccncc3)cnc2O[C@H]1CN(C)S(=O)(=O)c1ccc(F)cc1	none (no result: Wnt act, NSD2 inh, DYRK1A inh, MITF TRPM1 HTS)
CCOc1ccc(-c2cc(C(=O)N/N=C(\C)c3cccnc3)c3ccccc3n2)cc1	MITF TRPM1 HTS 88
CC1(C)CC(=O)C=C(c2ccc(-c3ccccc3)cc2)C1	MITF TRPM1 HTS 142 (no result: NSD2 inh)
COc1cc(NC(=O)c2ccc(F)cc2)ccc1NC(=O)c1cc2ccccc2o1	none (no result: MITF TRPM1 HTS)
O=C(CSc1ncccn1)N1CCN(S(=O)(=O)c2ccccc2)CC1	INS-1E GSIS act 51
CCc1c(C)nc2cc(-c3cccc(Br)c3)[nH]n2c1=O	Wnt act 36 (no result: MITF TRPM1 HTS, miR122 inh)
CC(C)(C)c1cc(C(=O)NNC(=O)c2ccc(C(F)(F)F)cc2)no1	Wnt act 49 (no result: miR122 inh)
C[C@@H]1CCCCO[C@@H](CN(C)C(=O)Nc2ccc(F)cc2)[C@H](C)CN([C@@H](C)CO)C(=O)c2cc(NC(=O)Nc3ccc(C(F)(F)F)cc3)ccc2O1	none (no result: Wnt act, NSD2 inh, DYRK1A inh, MITF TRPM1 HTS)
Brc1ccc(-c2cn3c(n2)SCC3)cc1	Wnt act 41.6

Screens (PubChem BioAssay)
